Assay outcomes (PubChem)
PABP1 MLLE inh: blocks PAM2 peptide binding to the PABP1 MLLE domain. P11940. GST-MLLE / FITC-PAM2 fluorescence polarization. inhibition, % at 20 µM. actives 0.36% (n = 360,000). AID 588489; in the data active means inhibition above about 35%, passing the limit was not always enough;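 further: plate controls were DMSO wells with GST-MLLE for no effect and wells lacking GST-MLLE protein for full effect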
Efflux pump mplx: inhibitors of Candida antifungal efflux pumps expressed in yeast. inhibition, % at 10 µM. S. cerevisiae Candida pump triplex, Nile Red efflux. actives 0.44% (n = 330,000). AID 485275;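 active means plate passing quality check with inhibition over a set limit, or well fluorescence over plate mean plus 4 SD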;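 further: Nile Red retained in pooled yeast measured as flow cytometry median fluorescence; 0% = buffer negative control and 100% = Enniatin B positive control; higher means more Nile Red kept so more efflux inhibition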
PABP FP inh: blocks human PABP binding to poly(A) RNA. P11940. inhibition, % at 35 µM. actives 1% (n = 290,000). AID 2014. fluorescence polarization;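 further: calls also rest on retests at 20 µM and on dose response follow-up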
ALR inh: inhibitors of human sulfhydryl oxidase ALR. inhibition, % (concentration not given with the values). P55789. actives 3.8% (n = 290,000). purified ALR, DTT oxidation, H2O2 HRP-luminol luminescence;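 active means mean replicate inhibition above about 79%, with every replicate also reaching it, limit read from the data; inconclusive means only one of the two criteria met; inactive means mean below limit and not every replicate reaching it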
Target sequence (P55789 whole entry, looked up): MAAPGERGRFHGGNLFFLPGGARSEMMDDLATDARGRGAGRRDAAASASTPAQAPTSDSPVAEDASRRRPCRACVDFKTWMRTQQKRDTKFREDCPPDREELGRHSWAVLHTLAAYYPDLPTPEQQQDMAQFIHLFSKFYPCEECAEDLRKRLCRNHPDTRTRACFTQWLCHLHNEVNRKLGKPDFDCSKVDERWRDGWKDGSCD
UBC9 SUMO inh: blocks human SUMOylation mediated by UBC9; HTRF SUMOylation assay, SAE1/SAE2 + UBC9, in vitro; inhibition, % at 35 µM; P63279; AID 2006; actives 0.36% (n = 290,000); in the data active means inhibition above about 50%, passing the limit was not always enough; inconclusive means no clear call, values can overlap the other calls
eIF4H FP inh: inhibitors of RNA binding by human eIF4H; eIF4H fluorescence polarization binding assay; inhibition, % at 35 µM; actives 0.94% (n = 290,000);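 further: calls also rest on retests at 20 µM and on dose response follow-up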
The depositor's hits bear a star; ? = inconclusive; . = no result given; + = active, no number. Rows were chosen to be rich in hits. Some 4.7% of all compounds tested hit in one or more screens of this group. Unless noted, how the calls were made is not given here.

SMILES	PABP1 MLLE inh	Efflux pump mplx	PABP FP inh	ALR inh	UBC9 SUMO inh	eIF4H FP inh
Cn1c(-c2cccc([N+](=O)[O-])c2)cnc1NCc1cccc(F)c1	-7	0	-2	99*	-6	2
CC(C)(O)C#Cc1ccc(C(=O)NC(CCCNC(N)=O)C(=O)O)s1 (stereo not given)	15	0	4	2	11	2
C/C(=N\O)c1ccc(Cl)c(Cl)c1	.	0	3	-2	13	0
Nc1nc2c(Cl)ccc(Cl)c2s1	3	0	-28	.	8	2
Cc1ccc(C(=O)NC2CC(C)(C)NC(C)(C)C2)cc1C	9	0	-5	99*	6	-6
CC(=O)Nc1cc(NC(C)=O)cc(C(=O)N2CCCC3CCCCC32)c1 (stereo not given)	-28	0	53*	-4	18	79*
CCOC(=O)C1=C(C)N=c2s/c(=C/c3cccc([N+](=O)[O-])c3O)c(=O)n2C1c1ccc(OC)cc1OC (stereo not given)	5	0.7*	39	-14	10	2
Cc1cccc(NC(=O)CSc2nccn2C)c1	2	0	.	100*	.	.
CN(C)S(=O)(=O)c1ccc(C(=O)Nc2nnc(-c3ccco3)o2)cc1	1	0	6	-1	10	7
Cc1ccc(Cc2c(-c3ccc(F)cc3)nc3cc(C)ccn23)cc1	0	.	.	.	.	.
Cc1oc2c(c1C(=O)c1ccc(Cl)cc1)C(=O)C(=O)c1ccccc1-2	5	.	19	.	71*	-1
CCC1CCCCN1C(=O)CCS(=O)(=O)c1ccccc1 (stereo not given)	13	0	1	4	1	-5
Cc1c(NC(=O)CN2C(=O)NC(C)(c3ccccc3)C2=O)c(=O)n(-c2ccccc2)n1C (stereo not given)	1	0	-8	-2	-2	-12
Cc1oc(-c2ccccc2)cc1C(=O)Nc1cccc(C(=O)O)c1	22	0	6	84*	6	0
COc1cc(/C=N/NC(=O)CCn2nnc3ccccc32)ccc1O	4	0	-16	99*	-12	-3
Cc1cnc(C(=O)OCC(=O)NC(C)CCc2ccccc2)cn1 (stereo not given)	1	0	0	0	11	-23
Cc1ccc(C(=O)NCCn2c(N)c(C#N)c3nc4ccccc4nc32)cc1	-12	0	+	-20	36	56*
Cc1cc(=O)n2nc(N3CCCC(C(=O)NCCCN4C(C)CCCC4C)C3)sc2n1 (stereo not given)	1	.	.	.	.	.
Cc1ccccc1CSCc1ccc(C(=O)NCCCN2CCOCC2)o1	10	0	-5	98*	-12	0
Cc1ccc(CSCc2ccc(C(=O)NCCCN3CCOCC3)o2)cc1	6	0	-11	54	2	-3
CCOc1cc(CNc2ncnc3nc[nH]c23)ccc1OC	-17	0	-18	-9	8	3
CC(=O)OC[C@H]1O[C@@H](Oc2cc3ccc(=O)oc3cc2OC(C)=O)[C@H](OC(C)=O)[C@@H](OC(C)=O)[C@@H]1OC(C)=O	15	.	.	.	.	.
COc1ccc(/C=C/C(=O)NC(=S)NNC(=O)c2ccco2)cc1OC	-38	0	10	85*	-72	3
Cn1c(=S)[nH]c2ccccc21	-87	0	5	84*	28	2
CCN(CC)c1ccc(Nc2nc(N3CCOCC3)c3ccccc3n2)cc1	-11	0	25	99*	0	-4
SMILES	PABP1 MLLE inh	Efflux pump mplx	PABP FP inh	ALR inh	UBC9 SUMO inh	eIF4H FP inh
CC(=O)Nc1cccc(N2CCCC2=O)c1	13	0	5	99*	12	-6
CCn1nnnc1SCC(=O)Nc1nc2ccccc2s1	8	0	-6	-1	13	-10
Cn1cccc1C(=O)NCc1ccc(S(N)(=O)=O)cc1	3	0	3	2	6	-15
COc1cc(/C=N/NC(=O)C2=NNC(=O)C2C)ccc1O (stereo not given)	-3	0	-2	98*	10	2
O=C(CCS(=O)(=O)c1ccc(F)cc1)Nc1ccc(N2CCN(Cc3ccccc3)CC2)cc1	10	0	.	-5	.	.
CCS(=O)(=O)CCn1c([N+](=O)[O-])cnc1C	3	0	3	-15	2	-7
CCOc1ccc(-c2nc(C#N)c(NCc3ccco3)o2)cc1	0	0	2	-16	26	8
COc1ccc(-c2nc3ccc(Br)cn3c2CC(C)(C)C)cc1OC	-2	.	.	.	.	.
COc1ccccc1Nc1cc(C)nc(Nc2ccccc2OC)n1	-116	.	.	.	.	.
COc1ccc(S(=O)(=O)/N=C2\C=C(Nc3ccc(O)cc3)C(=O)c3ccccc32)cc1	-6	0	17	.	25	10
Oc1ccc(/C=N/Nc2cc(N3CCOCC3)nc(N3CCOCC3)n2)cc1O	-7	0	5	99*	-8	31
CCOC(=O)c1ccc(NC(=O)CC2Sc3ncnn3C2=O)cc1 (stereo not given)	42*	0	-12	0	22	-2
Cc1nn(C)cc1/C=C/C(=O)c1ccc(O)cc1	2	0	-12	99*	-8	-6
C=CCN1C(=O)C2(NNc3ccccc3O2)c2ccccc21 (stereo not given)	-94	0	125*	26	-20	101*
COc1cc2c(cc1NC(=S)NC(=O)/C=C/c1ccc(OC)c(OC)c1)oc1ccccc12	-27	.	-6	.	-16	-2
Cc1ccc(C(=O)OCN2C(=O)c3ccccc3C2=O)o1	2	0	.	-3	.	.
CCc1cc(-c2n[nH]c(=S)n2N)n(C)n1	-42	0	-1	95*	-7	11
O=C(CN1CCCCCC1)Nc1ccccc1C(=O)Nc1ccccc1	7	0	.	3	.	.
CC(C)C[C@@H](CN(C)N=O)N(C[C@H](Cc1ccccc1)N(CCc1ccccc1)N=O)N=O	-8	0	1	-10	7	-6
COC(=O)c1cc(-c2c(C)nn(-c3ccccc3)c2C)n[nH]1	14	0	7	86*	8	-10
c1ccc(CN2C3=NCCN3c3ccccc32)cc1	-6	0	4	96*	17	6
CCOC(=O)C1(C)CCN1C(=O)c1ccc(C(C)(C)C)cc1 (stereo not given)	-7	.	.	.	.	.
C=CCNC(=O)c1ccc(CSc2nc3ccccc3s2)cc1	-2	0	-2	99*	6	-6
CC1=Nc2ccccc2N=C(N)C1c1ccccc1 (stereo not given)	22	0	-10	96*	-22	3
Cc1ccn2c(NC3CCCC3)c(-c3cccs3)nc2c1	3	0	+	64	29	53*
Cc1cccc(S(=O)(=O)NC(=O)C2(C)CCN2C(=O)c2cccc(F)c2)c1 (stereo not given)	7	.	.	.	.	.
COC(=O)c1ccc(=O)c2nc3/c(=C/O)c(O)cc(=O)c3[nH]c12	6	0	100*	-4	?	85*
COc1cccc(/C=C/C(=O)OCC(=O)Nc2cccc(S(=O)(=O)NC3=NCCCCC3)c2)c1	-20	0	.	.	.	.
CCOc1ccc(CCNC(=O)C2=C(C)C(=O)OC23CCCCC3)cc1OCC	-5	0	11	-4	22	-2
